Most compounds without a hit are left out; they make up all but 1.6% or so of the library.
Fam108B inh = mouse Fam108B serine hydrolase inhibitors, primary screen, counter-screen for RBBP9 inhibitor project, biochemical, fluorescence polarization; recombinant Fam108B, FP-Rh probe fluorescence polarization; inhibition, % at 9.51 µM; hit rate 0.33% among 300,000; AID 1947, 2009;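 active means inhibition above the screen mean inhibition plus 3 SD, computed separately per campaign, cut at about 18% in these data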;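 further: inhibitors lower polarization as less probe binds the enzyme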
PME-1 primary = PME-1 inhibitors via competitive probe labeling, primary screen, biochemical, fluorescence polarization, FP-Rh probe, HTS; Protein phosphatase methylesterase 1 (Homo sapiens), Q9Y570; recombinant PME-1; inhibition, % at 5.9 µM; hit rate 0.53% among 320,000;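 active means inhibition above the campaign mean of all compounds plus 3 SD, cut at about 26% in these data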;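 further: competitive labeling of PME-1 active site by serine hydrolase directed probe; inhibitors block probe labeling so polarization falls and inhibition rises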
LYPLA1 counter = LYPLA1 inhibitors, primary screen, counter-screen for PME1 inhibitor project, biochemical, fluorescence polarization, FP-Rh probe ABPP; Acyl-protein thioesterase 1 (Homo sapiens), O75608; recombinant LYPLA1; inhibition, % at 5.9 µM; hit rate 0.16% among 320,000;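 active means inhibition above the mean of all tested compounds plus 3 SD, set per campaign, cut at about 14% in these data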;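 further: inhibitors block serine hydrolase probe labeling of LYPLA1 so polarization falls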
LYPLA2 inh = LYPLA2 inhibitors, primary screen, counter-screen for PME1 inhibitor project, biochemical, fluorescence polarization, FP-Rh probe ABPP; inhibition, % at 5.9 µM; hit rate 0.38% among 320,000; Acyl-protein thioesterase 2 (Homo sapiens), O95372; recombinant LYPLA2;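 active means inhibition above the screen-wide mean plus 3 SD, limit set per campaign, cut at about 26% in these data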
PREPL inh = PREPL enzyme inhibitors, primary screen, biochemical, fluorescence polarization. Prolyl endopeptidase-like (Homo sapiens), Q4J6C6. recombinant PREPL, fluorescence polarization activity-based probe. inhibition, % at 5.96 µM. hit rate 0.68% among 320,000; in the data active means inhibition above about 43%
Target sequence (Q4J6C6 whole entry, looked up): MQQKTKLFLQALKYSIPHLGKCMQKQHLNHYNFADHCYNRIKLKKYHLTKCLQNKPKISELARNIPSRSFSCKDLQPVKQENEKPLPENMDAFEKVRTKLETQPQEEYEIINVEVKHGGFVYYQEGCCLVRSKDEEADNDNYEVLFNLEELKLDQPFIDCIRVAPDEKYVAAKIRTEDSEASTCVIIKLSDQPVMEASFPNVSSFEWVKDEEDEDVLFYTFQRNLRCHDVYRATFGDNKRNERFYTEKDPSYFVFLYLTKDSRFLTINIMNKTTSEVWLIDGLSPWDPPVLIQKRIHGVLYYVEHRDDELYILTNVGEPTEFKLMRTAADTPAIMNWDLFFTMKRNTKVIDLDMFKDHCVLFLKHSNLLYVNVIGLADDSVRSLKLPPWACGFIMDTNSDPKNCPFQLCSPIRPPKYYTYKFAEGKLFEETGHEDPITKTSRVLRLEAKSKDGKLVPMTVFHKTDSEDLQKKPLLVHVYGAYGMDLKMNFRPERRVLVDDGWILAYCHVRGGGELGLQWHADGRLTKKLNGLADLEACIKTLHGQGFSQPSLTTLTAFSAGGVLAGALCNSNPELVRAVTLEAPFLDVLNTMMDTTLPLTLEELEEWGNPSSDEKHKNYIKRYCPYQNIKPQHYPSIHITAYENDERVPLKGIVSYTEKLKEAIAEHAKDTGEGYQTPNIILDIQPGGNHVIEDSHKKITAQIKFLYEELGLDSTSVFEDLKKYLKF
MEX-5 binding = MEX-5 zinc finger RNA-binding disruptors – biochemical, C. elegans, fluorescence polarization, MLPCN library, primary screen. Zinc finger protein mex-5 (Caenorhabditis elegans), Q9XUB2. MEX-5/FITC-TCR2 RNA binding; stronger effect = lower value. activity score (negative = inhibition of binding), % at 10 µM. hit rate 0.38% among 300,000. AID 1832, 2009;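 active means inhibition past about -25% in most replicates, and total fluorescence under double the plate's negative control median, limit read from the data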
LYPLA2 conf = LYPLA2 inhibitors, retest, confirmation, counter-screen for PME1 inhibitor project, biochemical, fluorescence polarization, FP-Rh probe ABPP; inhibition, % at 5.9 µM; recombinant LYPLA2; shares compounds with LYPLA2 inh; hit rate 72% among 1,100;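 active means mean inhibition across replicates above the hit cutoff set in the primary screen, cut at about 26% in these data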;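 further: blocked labeling of the enzyme by serine hydrolase FP-Rh probe lowers polarization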
LYPLA2 ABPP = LYPLA2 inhibitors in proteome, late-stage follow-up, gel-based competitive ABPP, fluorescence, assay provider. shares compounds with LYPLA2 inh. rhLYPLA2 in mouse brain proteome, gel ABPP FP-Rh. inhibition, % at 20 µM. hit rate 30% among 150. AID 652029, 2013;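 active means inhibition of LYPLA2 enzyme probe labeling above about 50%, limit read from the data; inactive means inhibition below that limit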;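 further: loss of FP-Rh probe labeling of the LYPLA2 gel band measured as band density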
Each line names hits and unclear results; the compound was inactive in the other large screens (follow-up assays come after a bar, where shown).

O=[N+]([O-])c1ccc(Sc2ccccc2Cl)nc1	LYPLA2 inh 45.2 | LYPLA2 conf 47.8
CCCCC(CCC(=O)O)(C(=O)OCC)c1csc(Nc2ccccc2)n1 (stereo not drawn)	none
COc1ccc(N2CCN(CCC(=O)c3ccc4ccccc4c3)CC2)cc1	LYPLA2 inh 28.6 | LYPLA2 conf 26.5
O=[N+]([O-])c1ccccc1CNCCCCCO	none (no result: MEX-5 binding)
CC(=O)C1=C(C)N(Cc2ccccc2)C(=O)N[C@H]1c1cccc(F)c1	none
O=C(NCC(=O)N1CCN(C/C=C/c2ccccc2)CC1)c1ccc(OC(F)F)cc1	LYPLA2 inh 34.7 (no result: Fam108B inh, MEX-5 binding) | LYPLA2 conf 31.9
CC(=O)N1c2ccc(S(=O)(=O)N3CCC(C(=O)N4CCN(c5ccc(Cl)cc5)CC4)CC3)cc2CC1C (stereo not drawn)	LYPLA2 inh 91.7 | LYPLA2 conf 92.2 | LYPLA2 ABPP 75.0
Cc1c(C(=O)Oc2ccc(F)cc2)sc2ncn(Cc3cccc(F)c3)c(=O)c12	LYPLA2 inh 34.6 | LYPLA2 conf 30.0
O=C(c1cc(-c2ccc3c(c2)OCO3)on1)N1CCN(c2ccccc2)CC1	LYPLA2 inh 27.5 (no result: MEX-5 binding) | LYPLA2 conf inactive
COC1(OC)N=C(N)C2(C#N)C(c3ccccc3)NC(C)=CC12C#N (stereo not drawn)	none
O=C(CSc1nncs1)N1CCN(S(=O)(=O)c2ccccc2)CC1	none
O=C(c1ccc(Cl)cc1)N1CCC(O)(CSc2ccc(Cl)cc2)CC1	LYPLA2 inh 32.8 (no result: MEX-5 binding) | LYPLA2 conf 28.5
Cc1ccc2nc(/C(C#N)=C/c3ccccc3C(=O)O)[nH]c2c1	none
COc1ccc(N2CCN(C(=O)c3ccc(CSc4ccccc4)cc3)CC2)cc1	LYPLA2 inh 30.1 | LYPLA2 conf 42.1
CCOc1ccccc1C(=O)NCC(=O)NCC(c1ccc(OC)cc1)N1CCOCC1 (stereo not drawn)	none
COc1ccc(OC)c2c1C(=O)C(Cl)=C(Cl)C2=O	none
CCCC(=O)Nc1ccc(C(=O)COC(=O)C2CC2C)cc1 (stereo not drawn)	LYPLA2 inh 28.7 (no result: Fam108B inh, MEX-5 binding) | LYPLA2 conf 28.1
Cc1cc(Cl)ccc1OCC(=O)N(Cc1ccco1)C1CCS(=O)(=O)C1 (stereo not drawn)	none
O=C(CN1C(=O)C2CCCCC2C1=O)Nc1ccccc1N1CCCC1 (stereo not drawn)	none
CCCCCN1CC(=O)N2Cc3[nH]c4ccccc4c3C[C@H]2C1=O	LYPLA2 inh 55.8 | LYPLA2 conf 56.0 | LYPLA2 ABPP inactive
O=C1C2CCCN2C(=O)N1CCCCN1CCN(c2cccc(Cl)c2)CC1 (stereo not drawn)	LYPLA2 inh 39.3 | LYPLA2 conf 35.8
CC(=O)c1sc(C(=O)O)c(-c2ccco2)c1-c1ccco1	none
Cc1ccc(NC2=C(Cl)C(=O)OC2OC(=O)c2ccc(C)cc2)cc1 (stereo not drawn)	LYPLA2 inh 30.5 | LYPLA2 conf 37.9
CSc1ncccc1C(=O)OCC(=O)c1ccc(S(=O)(=O)N2CCCCC2)cc1	LYPLA2 inh 30.8 | LYPLA2 conf 31.9
COc1ccc(CNC(=O)c2ccc(N3CCC4(CC3)CC(c3ccc(Cl)cc3)=NO4)c(N)c2)cc1	LYPLA2 inh 40.1 | LYPLA2 conf 40.8
Cc1ccc(NC(=O)Cn2c([N+](=O)[O-])cnc2C)cc1Cl	LYPLA2 inh 57.0 | LYPLA2 conf 51.0 | LYPLA2 ABPP 67.0
CCOc1cc(C(c2c(C)[nH][nH]c2=O)c2c(C)[nH][nH]c2=O)ccc1OCc1ccc([N+](=O)[O-])cc1	none
CCCC(=O)c1ccc(N2CCN(C(=O)c3ccc(Br)cc3)CC2)c(F)c1	LYPLA2 inh 38.9 | LYPLA2 conf 70.4 | LYPLA2 ABPP inactive
Cc1ccc(/C=C2\C(=N)N3N=C(CC(=O)N4CCOCC4)SC3=NC2=O)o1	none
COC(=O)c1ccc(NC(=O)C(=O)N2CCN(C(=S)Nc3cccc(C)c3C)CC2)cc1	LYPLA2 inh 50.3 | LYPLA2 conf 42.4
O=C(C1CCCN(S(=O)(=O)c2cccc3nonc23)C1)N1CCN(c2cccc(Cl)c2)CC1 (stereo not drawn)	none
O=C(NC(C(=O)N/N=C/c1cccc2ccccc12)c1n[nH]c(=O)c2ccccc12)c1ccccc1 (stereo not drawn)	none
Cc1cccc(N2CCN(C(=O)C3CCN(c4ncnc5c4nc4n5CCCCC4)CC3)CC2)c1C	none
O=C1NC(c2ccc(Cl)cc2)=COc2ccccc21	LYPLA2 inh 36.4 | LYPLA2 conf 29.5
O=C(NNC(=O)c1cc2ccccc2oc1=O)c1ccccc1[N+](=O)[O-]	LYPLA2 inh 27.5 | LYPLA2 conf inactive
O=C(c1ccc2nsnc2c1)N1CCN(c2ccc([N+](=O)[O-])cc2)CC1	LYPLA2 inh 26.6 | LYPLA2 conf inactive
CN(CC(=O)O/N=C(\N)c1ccc([N+](=O)[O-])cc1)S(=O)(=O)c1ccc2ccccc2c1	LYPLA2 inh 59.1 | LYPLA2 conf 63.5 | LYPLA2 ABPP inactive
O=C(CSc1ccc(Cl)cc1)N1CCN(c2ccc([N+](=O)[O-])cc2Cl)CC1	LYPLA2 inh 30.6 | LYPLA2 conf inactive
Cc1ccc(-c2noc(CCC(=O)N3CCN(c4cccc(C(F)(F)F)c4)CC3)n2)cc1	LYPLA2 inh 42.1 | LYPLA2 conf 38.2
COc1ccc(N2CCN(C(=O)c3ccc(NS(=O)(=O)c4ccccc4)cc3)CC2)cc1	LYPLA2 inh 37.4 | LYPLA2 conf 33.7
CC(C)c1ccc(NC(=O)NCc2ccccn2)cc1	LYPLA2 inh 27.9 | LYPLA2 conf inactive
Cc1noc(C)c1S(=O)(=O)Nc1ccc(C(=O)N2CCN(c3cccc(Cl)c3)CC2)cc1	LYPLA2 inh 30.3 | LYPLA2 conf inactive
CCOC(=O)c1ccc(N2C(=O)c3n[nH]c(C)c3C2c2ccc(OC)cc2)cc1 (stereo not drawn)	none
CCCN(CC(=O)Nc1ccccc1C)C(=O)COc1c(C)cccc1C	none (no result: Fam108B inh, MEX-5 binding)
CCOc1ccc(Oc2c(/C=N/NC(=O)COc3ccccc3OC)c(C)nn2-c2ccccc2)cc1	none
Cc1cc(N2CCOCC2)nc2ccc(NC(=O)CCC(=O)N3CCN(c4cccc(C(F)(F)F)c4)CC3)cc12	LYPLA2 inh 41.4 | LYPLA2 conf 50.9 | LYPLA2 ABPP inactive

Screening results from PubChem BioAssay.
